# Laboratory results published in PubChem BioAssay (Tox21).
# Several values for one entry are separate records, joined by “and”; a condition that tells them apart may be missing. Identical values can stand only once. Inconclusive results are not listed. Entries that show only a call come without a potency. A structure can be active in one record and inactive in another. Activity calls are given as the source filed them. Unless noted, the call rests on the fitted dose curve; in most records, active means well fitted curve in the direction sought with a large enough effect in the repeat runs; inconclusive means weak or mixed curves; inactive means no such curve, though single readings can be large; an effect the other way counts as inactive or inconclusive.
# Columns and labels:
# [1] = molecular target: Retinoic acid receptor RXR-alpha (Homo sapiens) (UniProt P19793); test: qHTS assay to identify small molecule agonists of the RXR signaling pathway (AID 1159527; calls by dose curve; further: nearly all actives have a fitted effect of over 35% in size)
# Sequence of Retinoic acid receptor RXR-alpha (Homo sapiens) (P19793 whole entry, looked up): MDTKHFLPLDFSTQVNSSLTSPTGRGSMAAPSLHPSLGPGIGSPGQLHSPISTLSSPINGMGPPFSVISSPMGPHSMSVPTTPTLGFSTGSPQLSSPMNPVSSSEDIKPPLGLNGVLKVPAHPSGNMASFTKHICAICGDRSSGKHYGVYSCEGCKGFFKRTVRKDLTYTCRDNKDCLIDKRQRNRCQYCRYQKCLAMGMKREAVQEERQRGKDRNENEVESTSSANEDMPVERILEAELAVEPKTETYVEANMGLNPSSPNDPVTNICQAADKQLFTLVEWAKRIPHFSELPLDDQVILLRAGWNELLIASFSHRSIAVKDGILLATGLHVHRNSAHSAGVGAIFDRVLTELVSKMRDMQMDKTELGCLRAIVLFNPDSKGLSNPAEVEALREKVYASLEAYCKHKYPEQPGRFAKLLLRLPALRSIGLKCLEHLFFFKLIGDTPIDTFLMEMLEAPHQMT
# In short: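 Using 9-cis retinoic acid as the reference agonist, chemicals were tested in HEK 293T cells […] for 16 hr; substrate loading lasted 2 hr at room temperature.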
# [2] = qHTS assay to identify small molecule antagonists of the retinoid acid receptor (RAR) signaling pathway - cell viability counter screen (AID 1159551); further: nearly all actives have a fitted effect of over 35% in size; further: potency means the concentration at half of the fitted maximal effect
# In short: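 C3RL4 RARE-luciferase line; cpds + retinol 1 uM final, 6 h, 37 C/5% CO2; CellTiter-Glo ATP luminescence, 30 min RT.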
# [3] = qHTS assay to identify small molecule agonists of the RXR signaling pathway - cell viability counter screen (AID 1159529); further: nearly all actives have a fitted effect of over 50% in size; further: potency means the concentration at half of the fitted maximal effect
# In short: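 Compounds dissolved in DMSO were pinned onto HEK 293T cells carrying a beta-lactamase reporter under RXR-alpha control and incubated 16 hr. Cytotoxicity was then quantified by CellTiter-Glo luminescence.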
# [4] = qHTS assay to identify small molecule antagonists of the retinoic acid receptor (RAR) signaling pathway (AID 1159552; further: nearly all actives have a fitted effect of over 50% in size; further: potency means the concentration at half of the fitted maximal effect)
# In short: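 Test chemicals and DMSO controls were pin-transferred onto C3RL4 cells a day after seeding; retinol (1 uM final) followed at once. Luminescent reporter output was quantified after 6 hr of co-incubation and 30 min with detection reagent.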
# [5] = qHTS assay to identify small molecule agonists of the retinoic acid receptor (RAR) signaling pathway (AID 1159553); further: potency means the concentration at half of the fitted maximal effect
# In short: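 RARE-luc C3RL4 cells; overnight attachment 37 C/5% CO2; compound (DMSO) 6 hr; luciferase reagent, 30 min RT; luminescence read-out.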
# [6] = qHTS assay to identify small molecule antagonists of the estrogen related receptor (ERR) signaling pathway - cell viability counter screen (AID 1224818); further: potency means the concentration at half of the fitted maximal effect
# In short: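 Fluorescence from CellTiter-Fluor, read 30 min after reagent addition at 37 C, measured viability of ERR cells exposed to compounds for 17.5 h. Cells had settled 6 h before dosing.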
# [7] = qHTS assay to identify small molecule antagonists of the estrogen related receptor signaling pathway with the pleiotropic PPARgamma coactivator (PGC) cell viability counter screen (AID 1224822; further: potency means the concentration at half of the fitted maximal effect)
# In short: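 Fluorescence read-out of CellTiter-Fluor after 30 min at 37 C; PGC/ERR cells, 2,000 per well, had been exposed to DMSO-dissolved compounds for 17.5 h following a 6 h pre-incubation.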
# [8] = qHTS assay to identify small molecule antagonists of the estrogen related receptor (ERR) signaling pathway (AID 1224819; further: nearly all actives have a fitted effect of over 50% in size; further: potency means the concentration at half of the fitted maximal effect)
# In short: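 Luminescence readout (One-Glo, 30 min, RT) of ERR cell line after 18 h compound exposure at 37 C; cells seeded 2,000/well, pre-incubated 6 h, compounds pinned from DMSO stocks.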
# [9] = qHTS assay to identify small molecule agonists of the estrogen related receptor (ERR) signaling pathway (AID 1224820)
# In short: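 Luminescence readout (One-Glo, 30 min RT) from NTP-supplied ERR cell line exposed to compounds for 18 h at 37 C. Cells seeded 2,000 per well and pre-incubated 6 h before pin-tool compound transfer.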
# [10] = test system: estrogen-related receptor alpha (ERRalpha) with PGC-1alpha coactivator, human; test: qHTS assay to identify small molecule antagonists of the estrogen related receptor signaling pathway with the pleiotropic PPARgamma coactivator (PGC) (AID 1224821; calls by dose curve; further: nearly all actives have a fitted effect of over 50% in size; further: potency means the concentration at half of the fitted maximal effect)
# In short: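 PGC/ERR reporter cells; 6 h pre-incubation 37 C/5% CO2; pin-tool compound in DMSO, 18 h 37 C; One-Glo added, 30 min RT; luminescence read. qHTS antagonist mode.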
structure (smiles),measurement,setting,value
COC(=O)CCC(=O)OC,Potency,[1],inactive
same,Potency,[2],inactive
CN1C(C(=O)Nc2ccccn2)=C(O)c2ccccc2S1(=O)=O,Potency,[1],inactive
same,Potency,[3],inactive
same,Potency,[2],inactive
same,Potency,[4],inactive
same,Potency,[5],inactive
same,Potency,[6],inactive
same,Potency,[7],inactive
CN(C)CCN(Cc1cccs1)c1ccccn1,Potency,[1],inactive
same,Potency,[2],inactive
same,Potency,[4],inactive
same,Potency,[5],inactive
same,Potency,[6],inactive
same,Potency,[7],inactive
c1ccc2c(c1)Oc1ccccc1S2,Potency,[1],inactive
same,Potency,[2],inactive
C=C(C)C1CC=C(C)CC1 (stereo not drawn),Potency,[1],inactive
same,Potency,[2],inactive
COc1cc([C@@H]2c3cc4c(cc3[C@H](O)[C@H]3COC(=O)[C@H]23)OCO4)cc(OC)c1OC,Potency,[3],inactive
same,Potency,[2],inactive
same,Potency,[5],inactive
O=C(O)c1ccccc1Nc1cccc(C(F)(F)F)c1,Potency,[2],inactive
same,Potency,[4],inactive
same,Potency,[5],inactive
O=c1oc(=O)c2cc3c(=O)oc(=O)c3cc12,Potency,[3],inactive
same,Potency,[2],inactive
same,Potency,[4],inactive
same,Potency,[5],inactive
S=C(NC1CCCCC1)NC1CCCCC1,Potency,[2],inactive
same,Potency,[4],inactive
same,Potency,[5],9.5 µM (active) and 9.69 µM (active)
Cc1c(OCC(F)(F)F)ccnc1CS(=O)c1nc2ccccc2[nH]1 (stereo not drawn),Potency,[3],inactive
same,Potency,[2],inactive
same,Potency,[4],inactive
same,Potency,[5],34.4 µM (active) and 26.6 µM (active)
same,Potency,[6],inactive
same,Potency,[8],inactive
same,outcome,[9],inactive
same,Potency,[10],inactive
same,Potency,[7],inactive
Nc1ccccc1N,Potency,[2],inactive
same,Potency,[4],inactive
same,Potency,[5],1.25 µM (active) and 1.72 µM (active)
same,Potency,[6],inactive
O=C(/C=C/c1ccccc1)OCc1ccccc1,Potency,[2],inactive
same,Potency,[4],inactive
same,Potency,[5],30.6 µM (active) and 29.8 µM (active)
CC(=O)O[C@]1(C(C)=O)CC[C@H]2[C@@H]3C=C(Cl)C4=CC(=O)[C@@H]5C[C@@H]5[C@]4(C)[C@H]3CC[C@@]21C,Potency,[2],inactive
same,Potency,[6],inactive
same,Potency,[7],inactive
Nc1ccc(Nc2ccccc2)cc1,Potency,[3],inactive
same,Potency,[2],inactive
same,Potency,[4],inactive
same,Potency,[5],inactive
COC(=O)C1=C(C)NC(C)=C(C(=O)OCCN(C)Cc2ccccc2)C1c1cccc([N+](=O)[O-])c1 (stereo not drawn),Potency,[3],24.4 µM (active)
same,Potency,[2],inactive
same,Potency,[6],23.7 µM (active)
same,Potency,[7],23.7 µM (active)
c1ccc2sc(SSN3CCOCC3)nc2c1,Potency,[3],inactive
same,Potency,[2],61 µM (active)
same,Potency,[5],inactive
O=C(Nc1ccc(Cl)cc1)Nc1ccc(Cl)c(Cl)c1,Potency,[4],inactive
same,Potency,[5],3.06 µM (active) and 3.35 µM (active)
CN(C)c1nc(N(C)C)nc(N(C)C)n1,Potency,[1],inactive
same,Potency,[2],inactive
same,Potency,[4],inactive
same,Potency,[5],inactive
same,Potency,[6],inactive
same,Potency,[7],inactive
O=C1OC2(c3cc(Br)c(O)c(Br)c3Oc3c2cc(Br)c(O)c3Br)c2c(Cl)c(Cl)c(Cl)c(Cl)c21,Potency,[3],inactive
same,Potency,[2],4.33 µM (active)
COC(C)COC(C)COC(C)CO (stereo not drawn),Potency,[3],inactive
same,Potency,[2],inactive
O=C1c2cccc(O)c2C(=O)c2c(O)cccc21,Potency,[2],inactive
same,Potency,[4],inactive
same,Potency,[5],inactive
O=C(Nc1ccc([N+](=O)[O-])cc1Cl)c1cc(Cl)ccc1O,Potency,[4],inactive
same,Potency,[5],43.3 nM (active) and 82 nM (active)
O=C(COc1ccc(Cl)cc1)N1CCN(Cc2ccc3c(c2)OCO3)CC1,Potency,[3],inactive
same,Potency,[2],inactive
c1cc(N(CC2CO2)CC2CO2)ccc1OCC1CO1 (stereo not drawn),Potency,[3],inactive
same,Potency,[2],inactive
same,Potency,[4],inactive
CCCCc1oc2ccccc2c1C(=O)c1cc(I)c(OCCN(CC)CC)c(I)c1,Potency,[1],inactive
same,outcome,[9],inactive
same,Potency,[10],inactive
Oc1ccc(O)cc1,Potency,[1],inactive
same,Potency,[4],17.1 µM (active) and 24.3 µM (active) and 10.6 µM (active)
same,Potency,[5],inactive
same,Potency,[6],inactive
same,Potency,[7],inactive
Cc1cccc(N(C)C(=S)Oc2ccc3ccccc3c2)c1,Potency,[2],inactive
same,Potency,[4],inactive
same,Potency,[5],2.43 µM (active) and 13.3 µM (active)
CC(=O)Oc1ccccc1C(=O)Nc1ncc([N+](=O)[O-])s1,Potency,[3],inactive
same,Potency,[4],inactive
same,Potency,[5],140 nM (active) and 188 nM (active)
CC(C)(C)NC(=O)[C@H]1CC[C@H]2[C@@H]3CC[C@H]4NC(=O)C=C[C@]4(C)[C@H]3CC[C@]12C,Potency,[3],inactive
same,Potency,[2],inactive
same,Potency,[4],inactive
same,Potency,[5],inactive
O=C(c1ccccc1)c1ccc(O)cc1O,Potency,[3],25 µM (active) and inactive
same,Potency,[2],inactive
same,Potency,[4],55.5 µM (active) and inactive
same,Potency,[5],inactive
CN(C)CCC=C1c2ccccc2CCc2ccccc21,Potency,[3],12.3 µM (active) and 15.5 µM (active) and 13.4 µM (active)
same,Potency,[2],inactive
same,Potency,[6],inactive
same,Potency,[7],inactive
OC1CCCCCCCCCCC1,Potency,[2],inactive
same,Potency,[4],inactive
same,Potency,[5],inactive
C#C[C@]1(O)CC[C@H]2[C@@H]3CCC4=Cc5oncc5C[C@]4(C)[C@H]3CC[C@@]21C,Potency,[3],21.9 µM (active)
same,Potency,[2],inactive
Cc1cc2nc3c(=O)[nH]c(=O)nc-3n(C[C@H](O)[C@H](O)[C@H](O)CO)c2cc1C,Potency,[2],inactive
same,Potency,[4],inactive
same,Potency,[5],inactive
C[C@]12CC[C@H]3[C@@H](CCC4=CC(=O)CC[C@@]43C)[C@@H]1CC[C@@H]2C(=O)CO,Potency,[3],inactive
same,Potency,[2],inactive
Nc1ncn([C@@H]2O[C@H](CO)[C@@H](O)[C@H]2O)c(=O)n1,Potency,[2],inactive
same,Potency,[4],27.3 µM (active) and 29.8 µM (active)
same,Potency,[8],0.619 µM (active)
same,outcome,[9],inactive
same,Potency,[10],3.1 µM (active)
CNCCCC12CCC(c3ccccc31)c1ccccc12,Potency,[2],inactive
same,Potency,[6],inactive
O=C(c1ccc(OCCN2CCCCC2)cc1)c1c(-c2ccc(O)cc2)sc2cc(O)ccc12,Potency,[3],27.5 µM (active) and 23.9 µM (active)
same,Potency,[2],inactive
CCOC(=O)C(C#N)=C(c1ccccc1)c1ccccc1,Potency,[2],inactive
same,Potency,[4],inactive
same,Potency,[5],inactive
CN(C)C(=N)N=C(N)N,Potency,[3],inactive
same,Potency,[2],inactive
same,Potency,[5],inactive
COc1cccc2c1C(=O)c1c(O)c3c(c(O)c1C2=O)C[C@@](O)(C(=O)CO)C[C@@H]3O[C@H]1C[C@H](N)[C@H](O)[C@H](C)O1,Potency,[2],inactive
same,Potency,[4],3.85 µM (active)
same,Potency,[5],inactive
